Measurements taken from PubChem BioAssay (NCATS).
Several values for one entry are separate records, joined by “and”; a condition that tells them apart may be missing. Equal values may be shown once. Results filed as inconclusive are left out. Activity calls are given as the source filed them. Unless noted, the call rests on the fitted dose curve; in most records, active means well fitted curve in either direction with a large enough effect (not every such curve was filed as active); inconclusive means small, poorly fitted or top-dose-only effect, or another doubt; inactive means flat fitted curve, though single readings scatter.

system: not listed separately; experiment: NFAT Signaling Pathway (AID 444); settings: Jurkat NFAT-bla M1, carbachol, beta-lactamase ratio, 5 h; at 17.2 µM (top of the series) unless noted;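 further: carbachol stimulus at about its EC50 of 1 µM final; on the % scale 0 is the no-effect control and ±100 the full control effect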
Summary of the method: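 Read-out: CCF4 FRET ratio (460 nm/530 nm) after 1 h RT dye loading, used for %activity and AC50 from titration series. Cells: Jurkat NFAT-β-lactamase/M1 line, treated with compound plus 1 uM carbachol for 5 h, 37 °C.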

SMILES | activity change, negative = inhibition
COc1ccccc1OCC(O)COC(N)=O (stereo unspecified) | -29.9% (inactive)
CCN(CC)CC#CCOC(=O)C(O)(c1ccccc1)C1CCCCC1 (stereo unspecified) | -93% (active)
CC(C)(Sc1cc(C(C)(C)C)c(O)c(C(C)(C)C)c1)Sc1cc(C(C)(C)C)c(O)c(C(C)(C)C)c1 | 10.7% (inactive)
CCn1cc(C(=O)O)c(=O)c2cc(F)c(N3CCNCC3)cc21 | 1.51% (inactive) and 17.3% (inactive)

system: not listed separately; experiment: Stat Signaling Pathway (AID 446); settings: ME-180 (cervical carcinoma) SIE beta-lactamase reporter, IL-6 stimulated, 5 h; at 17.2 µM (top of the series) unless noted;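 further: ME-180 cervical cancer cells given 40 pM IL-6 alongside compound; SIE-controlled beta-lactamase reporter measured as 460/530 nm FRET emission ratio; on the % scale 0 is the no-effect control and ±100 the full control effect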
Summary of the method: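 Overnight-plated ME-180 cells bearing a STAT Inducible Element beta-lactamase reporter; 5 h co-exposure to compound and 40 pM IL-6; values normalized to 300 pM IL-6 and 125 nM JAK inhibitor controls.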

SMILES | activity, negative = inhibition
Clc1ccccc1CN1CCc2sccc2C1 | 1.54% (inactive) and 0.607% (inactive)
O=C(O)c1cccnc1 | 3.94% (inactive)
CCC(=O)O[C@]1(C(=O)CCl)[C@@H](C)C[C@H]2[C@@H]3CCC4=CC(=O)C=C[C@]4(C)[C@@]3(F)[C@@H](O)C[C@@]21C | -5.77% (inactive)
O=C(O)c1cn(C2CC2)c2cc(N3CCNCC3)c(F)cc2c1=O | 11.7% (inactive)
Cc1ccc(S(=O)(=O)N[C@@H](Cc2ccccc2)C(=O)CCl)cc1 | -65.8% [at 38 µM] (active)
Nc1[nH]c(=O)ncc1F | -4.22% (inactive)
N[C@@H](C(=O)N[C@@H]1C(=O)N2C(C(=O)O)=C(Cl)CS[C@H]12)c1ccccc1 | 1.22% (inactive)
Cn1c(=O)c2c(ncn2CC(O)CO)n(C)c1=O (stereo unspecified) | 1.2% (inactive)
C1CCC(C(CC2CCCCN2)C2CCCCC2)CC1 (stereo unspecified) | 5.25% (inactive)
COc1ccccc1OCC(O)COC(N)=O (stereo unspecified) | 6.13% (inactive)
NS(=O)(=O)c1cc2c(cc1Cl)NC(C(Cl)Cl)NS2(=O)=O (stereo unspecified) | 2.72% (inactive)
N=C(N)c1ccc(OCCCCCOc2ccc(C(=N)N)cc2)cc1 | 15.4% (inactive)
Nc1nc(F)nc2c1ncn2[C@@H]1O[C@H](CO)[C@@H](O)[C@@H]1O | 7.84% (inactive)
CCN(CC)CC#CCOC(=O)C(O)(c1ccccc1)C1CCCCC1 (stereo unspecified) | 0.633% (inactive)
CC(C)(Sc1cc(C(C)(C)C)c(O)c(C(C)(C)C)c1)Sc1cc(C(C)(C)C)c(O)c(C(C)(C)C)c1 | 5.26% (inactive)
CCn1cc(C(=O)O)c(=O)c2cc(F)c(N3CCNCC3)cc21 | 1.48% (inactive) and 7% (inactive)
COc1cc([C@@H]2c3cc4c(cc3[C@H](O)[C@H]3COC(=O)[C@H]23)OCO4)cc(OC)c1OC | 6.38% (inactive)

biological target: Glucocorticoid receptor (Homo sapiens) (UniProt P04150); experiment: GR-GFP Redistribution (AID 450;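 active means compounds whose dose series gives a full or clear partial fitted curve of increased nuclear translocation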; further: potency means the concentration at half of the fitted maximal effect); settings: U2OS GR-GFP nuclear translocation, laser cytometry, 2 h
Sequence (P04150 whole entry, looked up, the tested form may be a part): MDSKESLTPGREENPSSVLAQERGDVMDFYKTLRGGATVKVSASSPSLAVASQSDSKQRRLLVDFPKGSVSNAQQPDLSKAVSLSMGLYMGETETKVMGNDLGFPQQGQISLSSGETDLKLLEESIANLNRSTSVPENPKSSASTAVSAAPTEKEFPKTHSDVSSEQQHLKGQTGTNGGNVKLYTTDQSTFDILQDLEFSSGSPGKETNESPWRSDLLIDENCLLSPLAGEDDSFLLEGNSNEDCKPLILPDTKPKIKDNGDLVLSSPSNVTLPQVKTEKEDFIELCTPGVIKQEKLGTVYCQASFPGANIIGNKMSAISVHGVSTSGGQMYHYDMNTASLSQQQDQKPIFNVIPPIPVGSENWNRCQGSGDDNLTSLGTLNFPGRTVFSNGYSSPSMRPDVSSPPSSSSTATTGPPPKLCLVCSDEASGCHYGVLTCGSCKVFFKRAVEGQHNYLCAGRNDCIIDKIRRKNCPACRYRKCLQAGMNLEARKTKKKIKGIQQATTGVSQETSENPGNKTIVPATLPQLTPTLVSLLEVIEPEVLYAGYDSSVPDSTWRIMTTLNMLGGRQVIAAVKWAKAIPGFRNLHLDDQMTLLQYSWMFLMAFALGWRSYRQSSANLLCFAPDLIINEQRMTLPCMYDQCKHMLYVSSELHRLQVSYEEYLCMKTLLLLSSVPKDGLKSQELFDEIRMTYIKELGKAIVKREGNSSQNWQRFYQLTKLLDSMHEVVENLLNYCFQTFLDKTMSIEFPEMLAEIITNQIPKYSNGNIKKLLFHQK

SMILES | Potency
COc1cc2ncnc(Nc3cccc(Cl)c3)c2cc1OC | > 46 µM (inactive)
O=c1oc2c(O)c(O)cc3c(=O)oc4c(O)c(O)cc1c4c23 | > 46 µM (inactive)
CCC(=O)O[C@]1(C(=O)CCl)[C@@H](C)C[C@H]2[C@@H]3CCC4=CC(=O)C=C[C@]4(C)[C@@]3(F)[C@@H](O)C[C@@]21C | < 5.9e-06 µM (active)
Cc1ccc(S(=O)(=O)N[C@@H](Cc2ccccc2)C(=O)CCl)cc1 | > 46 µM (inactive)
Nc1[nH]c(=O)ncc1F | > 20.6 µM (inactive)
N[C@@H](C(=O)N[C@@H]1C(=O)N2C(C(=O)O)=C(Cl)CS[C@H]12)c1ccccc1 | > 20.6 µM (inactive)
CC1=CC(=O)c2ccccc2C1=O | > 20.6 µM (inactive)
Cn1c(=O)c2c(ncn2CC(O)CO)n(C)c1=O (stereo unspecified) | > 20.6 µM (inactive)
C1CCC(C(CC2CCCCN2)C2CCCCC2)CC1 (stereo unspecified) | > 20.6 µM (inactive)
COc1ccccc1OCC(O)COC(N)=O (stereo unspecified) | > 20.6 µM (inactive)
N=C(N)c1ccc(OCCCCCOc2ccc(C(=N)N)cc2)cc1 | > 20.6 µM (inactive)
Nc1nc(F)nc2c1ncn2[C@@H]1O[C@H](CO)[C@@H](O)[C@@H]1O | > 20.6 µM (inactive)
CCN(CC)CC#CCOC(=O)C(O)(c1ccccc1)C1CCCCC1 (stereo unspecified) | > 20.6 µM (inactive)
CC(C)(Sc1cc(C(C)(C)C)c(O)c(C(C)(C)C)c1)Sc1cc(C(C)(C)C)c(O)c(C(C)(C)C)c1 | > 20.6 µM (inactive)
CCn1cc(C(=O)O)c(=O)c2cc(F)c(N3CCNCC3)cc21 | > 20.6 µM (inactive)
CC[C@H](NC(C)C)[C@H](O)c1ccc(O)c2[nH]c(=O)ccc12 | > 46 µM (inactive)

biological target: Glucocorticoid receptor (Homo sapiens) (UniProt P04150); experiment: GR-EFC Redistribution (AID 451; calls by dose curve; further: potency means the concentration at half of the fitted maximal effect); settings: CHO-K1 GR-EFC translocation, beta-gal luminescence, 2 h
Summary of the method: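 Translocation of GR-ED fusion to nuclear EA restores b-gal, read by luminescence after 1 h room-temperature detection. Engineered CHO-K1 biosensor cells, 1,000/well, exposed 2 h at 37 C to titrations up to 46 uM final.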

SMILES | Potency
COc1cc2ncnc(Nc3cccc(Cl)c3)c2cc1OC | > 46 µM (inactive)
O=c1oc2c(O)c(O)cc3c(=O)oc4c(O)c(O)cc1c4c23 | > 46 µM (inactive)
Cc1ccc(S(=O)(=O)N[C@@H](Cc2ccccc2)C(=O)CCl)cc1 | > 46 µM (inactive)
Nc1[nH]c(=O)ncc1F | > 20.6 µM (inactive)
CC1=CC(=O)c2ccccc2C1=O | > 20.6 µM (inactive)
N=C(N)c1ccc(OCCCCCOc2ccc(C(=N)N)cc2)cc1 | > 20.6 µM (inactive)
CC(C)(Sc1cc(C(C)(C)C)c(O)c(C(C)(C)C)c1)Sc1cc(C(C)(C)C)c(O)c(C(C)(C)C)c1 | > 20.6 µM (inactive)
CCn1cc(C(=O)O)c(=O)c2cc(F)c(N3CCNCC3)cc21 | > 20.6 µM (inactive)
CC[C@H](NC(C)C)[C@H](O)c1ccc(O)c2[nH]c(=O)ccc12 | > 46 µM (inactive)
